The list is not random: actives were taken first. Their share in the collection is about 0.51%.
AddAB inh – growth inhibition of E. coli expressing H. pylori AddAB, primary screen, AddAB inhibitor project, absorbance | inhibition, % at 11.9 µM | 330,000 tested, 0.29% active | AID 435030, 2010; in the data active means inhibition above about 12%
Tat export inh – E. coli Tat export inhibitors, primary screen, MC4100, TorA-mCherry reporter, fluorescence, single point. inhibition, % at 10 µM. 340,000 tested, 0.036% active;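 active means mean replicate inhibition at least 50% and at least half of replicates individually reaching 50%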;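 further: exported cargo escapes ClpAP degradation while cytoplasmic cargo is degraded and loses fluorescence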
E coli growth-1 – E. coli V3065 growth inhibition, primary screen, counter-screen for AddAB inhibitor project, absorbance, OD600; 18 h; inhibition, % at 11.9 µM; 330,000 tested, 0.27% active;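 active means inhibition above the campaign's mean inhibition across all tested compounds plus 3 SD, cut at about 9.9% in these data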;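 further: uninfected addAB+ strain grown without phage in ampicillin broth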
E coli growth-2 – E. coli growth inhibition, primary screen, OD600; Escherichia coli growth, 23 h; stronger effect = lower value; OD600 absorbance (test concentration not listed); 330,000 tested, 0.21% active; AID 1053175, 2014;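 active means OD600 absorbance below the run mean of sample wells minus 3.6 SD, in any replicate, cut at about 0.56 in these data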
phage Ecoli inh – growth loss of phage-infected E. coli, primary screen, RecBCD inhibitor project, absorbance, with phage, HTS; inhibition, % at 11.9 µM; 360,000 tested, 0.26% active; AID 651602, 2012; in the data active means inhibition above about 11%
AddAB confirm – growth loss of phage-infected E. coli expressing H. pylori AddAB, confirmation, AddAB inhibitor project, absorbance, E. coli V3065, T4 phage, triplicate; OD; T4 phage with gene 2 nonsense mutations; 880 tested, 64% active; shares compounds with AddAB inh; inhibition, % at 11.9 µM; AID 488942, 2010;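 active means mean inhibition above a set limit taken from the earlier primary screen, cut at about 13% in these data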;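 further: higher means less bacterial growth since AddAB block lets phage replicate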
RecBCD counter – growth loss of RecBCD+ E. coli with mutant T4 phage, counter-screen for AddAB inhibitor project, absorbance, V66 E. coli | shares compounds with AddAB inh | inhibition, % at 11.9 µM | AID 488955, 2010 | OD growth | 880 tested, 73% active;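 active means mean inhibition above the mean of solvent-only control wells plus 3 SD, cut at about 4% in these data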;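 further: optical density read after an 18 h incubation at 37 °C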
Bact viability – bacterial viability inhibition counter-screen, confirmation, counter-screen for AddAB inhibitor project, absorbance. shares compounds with AddAB inh. absorbance (AddAB counterscreen). inhibition, % at 11.9 µM. 880 tested, 35% active. AID 488956, 2010; in the data active means inhibition above about 25%
RecBCD conf – growth loss of phage-infected RecBCD+ E. coli, confirmation, RecBCD inhibitor project, absorbance, E. coli V66, T4 gene 2 phage | E. coli V66 + T4 2- phage, growth OD | inhibition, % at 11.9 µM | AID 651982, 2013 | shares compounds with phage Ecoli inh | 890 tested, 45% active;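 active means mean inhibition over triplicates exceeding the hit threshold derived in the original primary screen, cut at about 11% in these data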
Ecoli viability – E. coli viability inhibition, counter-screen for RecBCD inhibitor project, absorbance, high throughput; shares compounds with phage Ecoli inh; inhibition, % at 11.9 µM; absorbance (OD) growth; 890 tested, 29% active; in the data active means inhibition above about 20%;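 further: E. coli strain V66 grown with compound alone and no phage infection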
AddAB phage OD – growth loss of phage-infected AddAB-carrying E. coli, confirmation, counter-screen for RecBCD inhibitor project, absorbance, E. coli V3065, T4 phage; 890 tested, 45% active; shares compounds with phage Ecoli inh; inhibition, % at 11.9 µM; E. coli expressing H. pylori AddAB + T4 phage, OD growth; gene 2 mutant T4, recBCD-deleted host;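 active means mean inhibition above the solvent-only control wells' mean plus 3 SD, cut at about 22% in these data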;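 further: higher means less bacterial growth from phage killing when AddAB is blocked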
Each line names hits and unclear results; the compound was inactive in the other large screens (follow-up assays come after a bar, where shown).

O=c1[nH]c(=S)n(C2CC2)c(O)c1C=NCc1cccnc1	none (no result: Tat export inh, phage Ecoli inh)
CC(N)C(=O)NC1C2C(=C(O)CC(O)C2O)C(=O)OC1(C)C(Cl)Cl (stereo not drawn)	Tat export inh 82.3, phage Ecoli inh 98.7 (no result: AddAB inh, E coli growth-1, E coli growth-2) | RecBCD conf 104.2 | Ecoli viability 106.1 | AddAB phage OD 97.0
COC(=O)C1=C(c2ccc(F)cc2OCc2ccccc2)CC2CCC1N2C(=O)NCCN1CCOCC1 (stereo not drawn)	none (no result: AddAB inh, Tat export inh, E coli growth-1, phage Ecoli inh)
O=c1[nH]c(=S)n(C2CC2)c(O)c1C=NCc1ccc(F)cc1	AddAB inh 27, E coli growth-1 15 | AddAB confirm 62 | RecBCD counter inactive | Bact viability 26
CN1CCN(c2ccc([N+](=O)[O-])c3no[n+]([O-])c23)CC1	AddAB inh 102, Tat export inh 51, E coli growth-1 103, E coli growth-2 0.057, phage Ecoli inh 30 | AddAB confirm 101 | RecBCD counter 19 | Bact viability 89 | RecBCD conf 14 | Ecoli viability inactive | AddAB phage OD 101
CCn1nc(-c2ccccc2)nc2c(=O)n(C)c(=O)nc1-2	none (no result: phage Ecoli inh)
Oc1c(Br)c(Br)c(Br)c(Br)c1Br	AddAB inh 18, E coli growth-1 15 (no result: E coli growth-2, phage Ecoli inh) | AddAB confirm 22 | RecBCD counter 20 | Bact viability inactive
O=[N+]([O-])c1ccc(N(CCO)CCO)c2c1no[n+]2[O-]	phage Ecoli inh 93.2 (no result: AddAB inh, Tat export inh, E coli growth-1, E coli growth-2) | RecBCD conf 84.5 | Ecoli viability 91.5 | AddAB phage OD 100.2
c1ccc(-c2nc(N3CCOCC3)s[n+]2-c2ccccc2)cc1	E coli growth-2 0.52
Clc1ccc(C(c2ccc(Cl)cc2)n2cc[n+](CC(OCc3ccc(Cl)cc3Cl)c3ccc(Cl)cc3Cl)c2)cc1 (stereo not drawn)	E coli growth-2 0.094
COc1cc2cc(C(=O)N3CC(COS(C)(=O)=O)c4ccc(O)cc43)[nH]c2c(OC)c1OC (stereo not drawn)	Tat export inh 58 (no result: AddAB inh, E coli growth-1, E coli growth-2, phage Ecoli inh)
COC(=O)C1=C(c2ccc(F)cc2F)CC2CCC1N2C(=O)N1CCCC1 (stereo not drawn)	none (no result: AddAB inh, Tat export inh, E coli growth-1, phage Ecoli inh)
CC(C)c1oc(=O)cc2c1C(O)C1OC(=O)[C@@]3(C)CC(O)C(O)[C@@]2(C)C13 (stereo partly drawn)	none (no result: AddAB inh, Tat export inh, E coli growth-1, phage Ecoli inh)
COC(=O)C1=C(c2ccc(OCc3ccccc3)cc2)CC2CCC1N2C(=O)NCCCc1ccccc1 (stereo not drawn)	none (no result: AddAB inh, Tat export inh, E coli growth-1, phage Ecoli inh)
CNc1cc(Cl)c2nonc2c1[N+](=O)[O-]	E coli growth-2 0.46 (no result: AddAB inh, E coli growth-1)
COc1ccc(CC2=NCCc3cc(OC)c(OC)cc32)cc1OC	none (no result: AddAB inh, Tat export inh, E coli growth-1, E coli growth-2)
COC(=O)c1c2[n+](cc3cc(OC)c(OC)cc13)CCc1cc(OC)c(OC)cc1-2	phage Ecoli inh 15.5 | RecBCD conf inactive | Ecoli viability inactive | AddAB phage OD inactive
CN(C)C1C(=O)C(C(N)=O)=C(O)[C@@]2(O)C(=O)C3=C(O)c4c(O)cccc4[C@@](C)(O)C3C(O)C12 (stereo partly drawn)	E coli growth-2 0.07 (no result: AddAB inh, Tat export inh, E coli growth-1, phage Ecoli inh)
COC(=O)C1=C(c2cccc(C#N)c2)CC2CCC1N2C(=O)N1CCCC1 (stereo not drawn)	none (no result: AddAB inh, Tat export inh, E coli growth-1, phage Ecoli inh)
CN(C)C1C(=O)C(C(N)=O)=C(O)[C@@]2(O)C(=O)C3=C(O)c4c(O)cccc4[C@@](C)(O)C3CC12 (stereo partly drawn)	E coli growth-2 0.065 (no result: AddAB inh, Tat export inh, E coli growth-1, phage Ecoli inh)
O=c1[nH]c(=O)n(-c2ccc(Cl)cc2)c(O)c1C=Nc1ccc(S(=O)(=O)Nc2nccs2)cc1	phage Ecoli inh 11.9 (no result: E coli growth-2) | RecBCD conf inactive | Ecoli viability inactive | AddAB phage OD 25.0
CCCCC(C)=CC(NP(=O)(c1ccccc1)c1ccccc1)c1ccccc1 (stereo not drawn)	none (no result: AddAB inh, Tat export inh, E coli growth-1, phage Ecoli inh)
N[C@@]1(C(=O)O)CCC(C(=O)O)C1 (stereo partly drawn)	none (no result: AddAB inh, Tat export inh, E coli growth-1, phage Ecoli inh)
CCN1/C(=C/C=C/C2=[N+](CC)c3ccccc3C2(C)C)C(C)(C)c2ccccc21	phage Ecoli inh 25.4 (no result: AddAB inh, Tat export inh, E coli growth-1, E coli growth-2) | RecBCD conf 17.9 | Ecoli viability 21.0 | AddAB phage OD 43.4
CCOC(=O)[C@]12Cc3cc(Cl)ccc3[C@H]1N(C1CCCCC1)C(=O)c1cc(OC)ccc12	phage Ecoli inh 11.2 (no result: AddAB inh, Tat export inh, E coli growth-1, E coli growth-2) | RecBCD conf inactive | Ecoli viability inactive | AddAB phage OD inactive
Cc1ccccc1[N+](=O)[O-]	none
Fc1ccc(CNCCc2ccccc2)cc1	none
COC(=O)C1=C(c2ccccc2OCc2ccccc2)CC2CCC1N2C(=O)NCCOc1ccccc1 (stereo not drawn)	none (no result: AddAB inh, Tat export inh, E coli growth-1, phage Ecoli inh)
CCCN(CCC)C1Cc2cc(OC)c(OC)cc2C1	AddAB inh 98, E coli growth-1 99 | AddAB confirm inactive | RecBCD counter inactive | Bact viability inactive
CNc1ccc2oc(CC3O[C@@]4(CCC3C)OC(C(C)C(=O)c3ccc[nH]3)C(C)CC4C)nc2c1C(=O)O (stereo partly drawn)	none (no result: AddAB inh, Tat export inh, E coli growth-1, phage Ecoli inh)
Oc1c(Cl)cccc1Cc1cc(Cl)cc(Cl)c1O	E coli growth-2 0.383, phage Ecoli inh 14.5 (no result: AddAB inh, E coli growth-1) | RecBCD conf inactive | Ecoli viability inactive | AddAB phage OD inactive
CN1C2CCC1C(C(=O)N1CCOCC1)=C(O)C2 (stereo not drawn)	none (no result: AddAB inh, Tat export inh, E coli growth-1, phage Ecoli inh)
COC(=O)C1CC1C(NP(=O)(c1ccccc1)c1ccccc1)c1ccccc1 (stereo not drawn)	none (no result: AddAB inh, Tat export inh, E coli growth-1, phage Ecoli inh)
